# Measured values published in the supplement of paper PMC10849652.
# Of roughly 8,800 targets only a part is listed; those with a hit were picked by preference. About 0.5% of all pairs of compound and target were hits. Unmarked numbers belong to inactive results.
# Key:
# Test in all cases: log2 fold change, soluble protein after heating vs DMSO (PISA); higher = thermal stabilisation; K562 lysate, 10 uM; active = over 0.2 and 3.5 SD of the protein, either way, in both replicates (recomputed)
# lapatinib = compound: CS(=O)(=O)CCNCc1ccc(-c2ccc3ncnc(Nc4ccc(OCc5cccc(F)c5)c(Cl)c4)c3c2)o1 [lapatinib]
# Outline: (§1)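 Quantification was by TMTpro 16plex LC-MS/MS with equalised channel sums, applied to the supernatant after 21,000xg for 90 min. Samples were crude K562 extract at 1 mg/mL protein in PBS pH 7.4 with 1 mM MgCl2, treated with 10 μM compound for 30 min, heated for 3 min across 48°C-58°C, pooled and brought to 0.5% NP-40 at 4°C. Values are log-two fold changes in thermal stability relative to solvent controls, from duplicates.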
# pictilisib = compound: CS(=O)(=O)N1CCN(Cc2cc3nc(-c4cccc5[nH]ncc45)nc(N4CCOCC4)c3s2)CC1 [pictilisib]
# Outline: as §1
# crizotinib = compound: C[C@@H](Oc1cc(-c2cnn(C3CCNCC3)c2)cnc1N)c1c(Cl)ccc(F)c1Cl [crizotinib]
# Outline: as §1
# [1] = compound: C[C@H](C1=CC=C(C=C1)C(=O)NC2=C3C=CNC3=NC=C2)N
# Outline: as §1
# duvelisib = compound: C[C@H](Nc1ncnc2nc[nH]c12)c1cc2cccc(Cl)c2c(=O)n1-c1ccccc1 [duvelisib]
# Outline: as §1
# gandotinib = compound: Cc1cc(Nc2cc(CN3CCOCC3)c3nc(C)c(Cc4ccc(Cl)cc4F)n3n2)n[nH]1 [gandotinib]
# Outline: as §1
# tozasertib = compound: Cc1cc(Nc2cc(N3CCN(C)CC3)nc(Sc3ccc(NC(=O)C4CC4)cc3)n2)n[nH]1 [tozasertib]
# Outline: as §1
# doramapimod = compound: Cc1ccc(-n2nc(C(C)(C)C)cc2NC(=O)Nc2ccc(OCCN3CCOCC3)c3ccccc23)cc1 [doramapimod]
# Outline: as §1
# bafetinib = compound: Cc1ccc(NC(=O)c2ccc(CN3CC[C@H](N(C)C)C3)c(C(F)(F)F)c2)cc1Nc1nccc(-c2cncnc2)n1 [bafetinib]
# Outline: as §1
# [2] = compound: Cc1cccc(CC(=O)N2CCc3c2ccc(-c2cn(C)c4ncnc(N)c24)c3F)n1
# Outline: as §1
# nilotinib = compound: Cc1cn(-c2cc(NC(=O)c3ccc(C)c(Nc4nccc(-c5cccnc5)n4)c3)cc(C(F)(F)F)c2)cn1 [nilotinib]
# Outline: as §1
# [3] = compound: Cc1nc(Nc2n[nH]c3c2CN(C(=O)N[C@H](CN(C)C)c2ccccc2)C3(C)C)c2sccc2n1
# Outline: as §1
# dasatinib = compound: Cc1nc(Nc2ncc(C(=O)Nc3c(C)cccc3Cl)s2)cc(N2CCN(CCO)CC2)n1 [dasatinib]
# Outline: as §1
# [4] = compound: Cc1ncc(-c2ccnc(Nc3ccc(S(C)(=O)=O)cc3)n2)n1C(C)C
# Outline: as §1
# [5] = compound: Cn1cc(-c2ccc3c(c2)CCN3C(=O)Cc2cccc(C(F)(F)F)c2)c2c(N)ncnc21
# Outline: as §1
# quisinostat = compound: Cn1cc(CNCC2CCN(c3ncc(C(=O)NO)cn3)CC2)c2ccccc21 [quisinostat]
# Outline: as §1
# tipifarnib = compound: Cn1cncc1[C@@](N)(c1ccc(Cl)cc1)c1ccc2c(c1)c(-c1cccc(Cl)c1)cc(=O)n2C [tipifarnib]
# Outline: as §1
# [6] = compound: NC(=O)Nc1cc(-c2cccc(F)c2)sc1C(=O)N[C@H]1CCCNC1
# Outline: as §1
# [7] = compound: NC(=O)c1cnc(N[C@@H]2CCCC[C@@H]2N)nc1Nc1cccc(-n2nccn2)c1
# Outline: as §1
# [8] = compound: NC1(c2ccc(-c3nc4ccn5c(=O)[nH]nc5c4cc3-c3ccccc3)cc2)CCC1
# Outline: as §1
# UniProt Q9UNA0, sequence (Q9UNA0 whole entry, looked up): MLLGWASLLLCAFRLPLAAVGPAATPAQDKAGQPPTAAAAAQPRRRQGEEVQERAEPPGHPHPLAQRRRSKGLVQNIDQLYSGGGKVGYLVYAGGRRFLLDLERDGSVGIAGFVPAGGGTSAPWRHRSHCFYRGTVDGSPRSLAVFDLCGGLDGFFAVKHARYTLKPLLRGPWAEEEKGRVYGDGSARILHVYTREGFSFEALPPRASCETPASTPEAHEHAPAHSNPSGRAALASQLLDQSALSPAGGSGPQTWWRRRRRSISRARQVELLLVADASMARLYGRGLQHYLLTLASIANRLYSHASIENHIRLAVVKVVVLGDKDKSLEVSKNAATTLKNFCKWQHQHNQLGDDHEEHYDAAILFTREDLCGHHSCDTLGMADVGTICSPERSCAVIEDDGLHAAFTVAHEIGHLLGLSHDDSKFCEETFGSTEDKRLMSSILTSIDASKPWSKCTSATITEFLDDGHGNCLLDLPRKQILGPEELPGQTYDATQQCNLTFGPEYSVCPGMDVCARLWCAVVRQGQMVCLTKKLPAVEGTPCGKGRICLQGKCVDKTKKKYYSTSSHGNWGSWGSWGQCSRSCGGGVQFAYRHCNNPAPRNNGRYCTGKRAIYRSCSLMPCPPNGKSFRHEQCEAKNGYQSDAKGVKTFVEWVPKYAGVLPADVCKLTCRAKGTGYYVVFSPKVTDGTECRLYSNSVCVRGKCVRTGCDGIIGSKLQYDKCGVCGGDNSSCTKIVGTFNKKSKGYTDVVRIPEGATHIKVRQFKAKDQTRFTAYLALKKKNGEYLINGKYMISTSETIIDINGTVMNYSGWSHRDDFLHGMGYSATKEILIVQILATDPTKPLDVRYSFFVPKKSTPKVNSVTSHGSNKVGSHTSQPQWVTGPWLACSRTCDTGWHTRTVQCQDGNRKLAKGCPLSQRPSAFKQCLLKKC
# UniProt Q9NWB6, sequence (Q9NWB6 whole entry, looked up): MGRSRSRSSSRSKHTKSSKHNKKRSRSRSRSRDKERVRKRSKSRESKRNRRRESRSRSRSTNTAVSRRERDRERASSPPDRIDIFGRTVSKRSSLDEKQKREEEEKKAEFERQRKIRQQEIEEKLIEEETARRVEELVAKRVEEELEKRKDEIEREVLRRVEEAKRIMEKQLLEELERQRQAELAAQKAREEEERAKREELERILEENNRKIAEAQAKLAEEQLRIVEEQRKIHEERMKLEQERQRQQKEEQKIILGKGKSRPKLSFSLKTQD
# UniProt P40616, sequence (P40616 whole entry, looked up): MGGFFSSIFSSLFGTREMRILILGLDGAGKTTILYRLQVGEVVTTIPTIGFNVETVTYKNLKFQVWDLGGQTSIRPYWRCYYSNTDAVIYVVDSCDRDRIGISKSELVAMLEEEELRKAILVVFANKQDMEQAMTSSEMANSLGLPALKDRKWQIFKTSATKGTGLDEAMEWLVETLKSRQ
# UniProt Q02252, sequence (Q02252 whole entry, looked up): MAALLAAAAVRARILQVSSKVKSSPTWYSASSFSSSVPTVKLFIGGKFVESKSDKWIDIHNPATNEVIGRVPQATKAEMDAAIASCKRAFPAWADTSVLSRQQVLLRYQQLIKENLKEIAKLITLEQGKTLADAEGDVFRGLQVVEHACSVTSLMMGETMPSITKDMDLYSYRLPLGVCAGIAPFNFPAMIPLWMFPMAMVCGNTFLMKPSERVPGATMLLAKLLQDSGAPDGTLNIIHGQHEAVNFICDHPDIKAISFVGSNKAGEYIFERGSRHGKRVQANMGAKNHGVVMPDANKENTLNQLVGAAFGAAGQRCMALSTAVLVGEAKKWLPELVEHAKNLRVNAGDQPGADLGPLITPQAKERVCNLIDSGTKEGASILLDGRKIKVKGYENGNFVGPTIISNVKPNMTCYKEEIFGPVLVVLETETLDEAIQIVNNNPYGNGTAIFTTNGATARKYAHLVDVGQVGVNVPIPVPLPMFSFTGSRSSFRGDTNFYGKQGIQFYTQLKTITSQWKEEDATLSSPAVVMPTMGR
# UniProt Q3SY69, sequence (Q3SY69 whole entry, looked up): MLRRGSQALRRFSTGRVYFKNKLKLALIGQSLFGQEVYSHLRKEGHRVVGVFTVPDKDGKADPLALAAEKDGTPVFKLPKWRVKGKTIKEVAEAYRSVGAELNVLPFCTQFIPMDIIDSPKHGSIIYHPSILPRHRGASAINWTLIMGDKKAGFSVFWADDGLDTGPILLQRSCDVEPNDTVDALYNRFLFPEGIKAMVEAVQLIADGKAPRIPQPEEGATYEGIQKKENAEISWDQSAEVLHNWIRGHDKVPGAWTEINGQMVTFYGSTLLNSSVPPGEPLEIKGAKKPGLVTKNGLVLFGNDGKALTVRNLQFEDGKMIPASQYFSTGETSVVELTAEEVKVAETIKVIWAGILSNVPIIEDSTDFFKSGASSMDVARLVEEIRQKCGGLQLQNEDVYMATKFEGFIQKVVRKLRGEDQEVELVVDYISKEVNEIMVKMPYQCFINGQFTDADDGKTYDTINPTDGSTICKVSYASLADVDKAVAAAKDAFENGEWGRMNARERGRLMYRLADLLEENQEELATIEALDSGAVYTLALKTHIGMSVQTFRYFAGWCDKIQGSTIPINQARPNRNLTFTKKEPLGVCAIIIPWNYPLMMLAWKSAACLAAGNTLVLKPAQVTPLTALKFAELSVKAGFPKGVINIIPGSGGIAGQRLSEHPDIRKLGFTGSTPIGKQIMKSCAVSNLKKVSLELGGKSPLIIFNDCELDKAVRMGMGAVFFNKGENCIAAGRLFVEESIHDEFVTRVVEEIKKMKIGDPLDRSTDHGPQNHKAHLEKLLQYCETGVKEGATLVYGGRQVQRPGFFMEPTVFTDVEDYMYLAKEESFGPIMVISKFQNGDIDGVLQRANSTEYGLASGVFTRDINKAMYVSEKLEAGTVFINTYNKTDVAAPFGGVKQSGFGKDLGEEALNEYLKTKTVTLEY
# UniProt P08243, sequence (P08243 whole entry, looked up): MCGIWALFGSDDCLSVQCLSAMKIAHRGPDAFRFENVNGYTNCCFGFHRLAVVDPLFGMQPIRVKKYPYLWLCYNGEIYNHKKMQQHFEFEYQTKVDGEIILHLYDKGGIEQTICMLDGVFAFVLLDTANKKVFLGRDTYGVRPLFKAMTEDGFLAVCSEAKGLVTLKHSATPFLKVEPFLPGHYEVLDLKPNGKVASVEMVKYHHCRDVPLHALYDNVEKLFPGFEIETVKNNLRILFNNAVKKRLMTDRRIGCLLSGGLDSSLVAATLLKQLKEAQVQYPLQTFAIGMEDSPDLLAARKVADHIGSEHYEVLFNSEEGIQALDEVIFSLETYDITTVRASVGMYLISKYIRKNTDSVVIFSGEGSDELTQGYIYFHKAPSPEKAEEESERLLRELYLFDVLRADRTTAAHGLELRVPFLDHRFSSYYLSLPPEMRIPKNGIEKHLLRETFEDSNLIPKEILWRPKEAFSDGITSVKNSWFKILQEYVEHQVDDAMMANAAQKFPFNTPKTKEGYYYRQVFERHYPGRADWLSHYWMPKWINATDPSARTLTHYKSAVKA
# UniProt Q9Y6B7, sequence (Q9Y6B7 whole entry, looked up): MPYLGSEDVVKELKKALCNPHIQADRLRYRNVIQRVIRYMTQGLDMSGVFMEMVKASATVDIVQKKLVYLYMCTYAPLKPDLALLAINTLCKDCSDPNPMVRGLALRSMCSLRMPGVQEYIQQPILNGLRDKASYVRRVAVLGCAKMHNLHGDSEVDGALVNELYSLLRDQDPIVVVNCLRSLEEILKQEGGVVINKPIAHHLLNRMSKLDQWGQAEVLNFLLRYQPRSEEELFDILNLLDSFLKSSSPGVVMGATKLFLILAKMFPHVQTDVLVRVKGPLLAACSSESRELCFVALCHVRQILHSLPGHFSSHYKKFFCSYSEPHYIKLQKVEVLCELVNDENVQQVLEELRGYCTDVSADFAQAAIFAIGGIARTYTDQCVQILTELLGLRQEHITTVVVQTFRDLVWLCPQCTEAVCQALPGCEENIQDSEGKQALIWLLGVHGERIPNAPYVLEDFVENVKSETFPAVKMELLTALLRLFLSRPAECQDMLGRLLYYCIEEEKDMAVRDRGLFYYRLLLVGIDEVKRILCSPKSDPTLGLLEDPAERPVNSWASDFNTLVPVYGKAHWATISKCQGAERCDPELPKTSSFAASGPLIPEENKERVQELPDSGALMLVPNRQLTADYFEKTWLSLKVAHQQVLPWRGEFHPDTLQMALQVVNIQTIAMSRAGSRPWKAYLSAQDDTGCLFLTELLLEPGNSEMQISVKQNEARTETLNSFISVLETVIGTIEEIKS
# UniProt Q9Y4X0, sequence (Q9Y4X0 whole entry, looked up): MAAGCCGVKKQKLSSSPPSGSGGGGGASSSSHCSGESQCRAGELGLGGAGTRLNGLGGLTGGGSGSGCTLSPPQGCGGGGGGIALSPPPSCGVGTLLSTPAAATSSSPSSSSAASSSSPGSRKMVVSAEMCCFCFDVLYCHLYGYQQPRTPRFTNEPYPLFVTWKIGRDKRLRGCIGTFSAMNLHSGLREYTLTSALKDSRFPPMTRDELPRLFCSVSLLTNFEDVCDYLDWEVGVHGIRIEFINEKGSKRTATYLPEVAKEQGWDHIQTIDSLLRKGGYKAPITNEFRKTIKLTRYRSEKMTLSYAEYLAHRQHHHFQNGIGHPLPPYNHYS
# UniProt Q99943, sequence (Q99943 whole entry, looked up): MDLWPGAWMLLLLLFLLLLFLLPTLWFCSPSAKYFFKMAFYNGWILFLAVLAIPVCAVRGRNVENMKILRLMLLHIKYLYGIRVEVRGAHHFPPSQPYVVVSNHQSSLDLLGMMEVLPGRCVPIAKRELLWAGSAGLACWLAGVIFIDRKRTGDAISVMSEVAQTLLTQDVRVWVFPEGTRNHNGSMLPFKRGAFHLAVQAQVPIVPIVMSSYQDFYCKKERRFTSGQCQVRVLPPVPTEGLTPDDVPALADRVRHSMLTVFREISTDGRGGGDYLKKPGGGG
Target,log2 fold change (lapatinib),log2 fold change (pictilisib),log2 fold change (crizotinib),log2 fold change [1],log2 fold change (duvelisib),log2 fold change (gandotinib),log2 fold change (tozasertib),log2 fold change (doramapimod),log2 fold change (bafetinib),log2 fold change [2],log2 fold change (nilotinib),log2 fold change [3],log2 fold change (dasatinib),log2 fold change [4],log2 fold change [5],log2 fold change (quisinostat),log2 fold change (tipifarnib),log2 fold change [6],log2 fold change [7],log2 fold change [8]
ASNS (UniProt P08243),-0.019,-0.012,-0.042,0.013,-0.001,-0.051,0.011,-0.01,-0.033,0.002,-0.004,-0.008,-0.039,-0.018,0.025,0.027,0.017,0.027,-0.01,-0.028
AP4B1 (UniProt Q9Y6B7),0.064,-0.142,0.025,-0.106,-0.058,-0.023,-0.011,0.019,-0.079,0.135,0.023,0.011,0.032,-0.013,0.027,0.018,-0.051,0.1,0.028,0.007
ALDH6A1 (UniProt Q02252),-0.04,-0.028,-0.023,-0.032,0.073,-0.033,0.021,-0.017,0.122,-0.001,-0.053,0.161,-0.144,-0.022,0.06,-0.027,-0.026,0.018,-0.038,-0.013
ALDH1L2 (UniProt Q3SY69),0.029,-0.01,-0.032,-0.066,0.003,0.039,0.032,0.005,-0.029,0.083,-0.013,0.01,-0.021,0.012,0.046,-0.027,0.012,0.026,0.05,-0.042
ACTG1 (UniProt I3L4N8),-0.072,-0.209,-0.066,-0.039,0.13,-0.159,0.083,-0.065,-0.183,-0.096,-0.068,0.104,0.055,-0.045,-0.171,0.032,0.11,-0.053,-0.033,-0.114
AMMECR1 (UniProt Q9Y4X0),0.005,-0.013,-0.011,-0.027,0.022,-0.019,0.039,-0.009,-0.04,0.037,-0.005,-0.025,-0.037,0.017,0.035,-0.054,0.022,0.021,0.007,-0.024
ARL1 (UniProt P40616),0.001,0.051,-0.028,-0.056,0.001,0.159,0.004,0.228 (active),-0.027,0.096,0.092,-0.074,0.026,-0.118,-0.016,-0.082,-0.268,0.01,-0.001,0.005
ALG8 (UniProt Q9BVK2),-0.043,-0.043,0.017,-0.211,-0.013,0,0.116,-0.06,-0.08,0.087,-0.007,-0.008,-0.051,-0.077,0.02,0.019,-0.165,0.043,-0.025,-0.006
ANKRD27 (UniProt Q96NW4),0.025,-0.026,-0.095,-0.03,-0.025,0.049,0.002,-0.009,-0.059,0.022,0.016,0.049,-0.01,0.061,-0.023,-0.177,-0.067,0.05,0.025,-0.033
ARGLU1 (UniProt Q9NWB6),0.038,0.013,0.043,-0.062,-0.023,-0.119,0.045,0.019,-0.014,0.013,-0.012,-0.007,0.058,-0.018,0.096,0.022,-0.043,-0.133,-0.012,0.016
AGTPBP1 (UniProt Q9UPW5),0.008,-0.103,-0.121,0.018,0.009,-0.271,0.028,0.007,0.001,0.113,0.077,-0.205,0.038,0.1,-0.032,-0.197,0.207,0.038,0.045,0.115
AGPAT1 (UniProt Q99943),-0.122,0.009,-0.029,-0.019,0.009,-0.034,0.041,0.028,-0.057,0.091,-0.021,-0.004,-0.069,0.055,-0.062,0.043,-0.058,-0.028,0.028,-0.003
ALDH1A1 (UniProt P00352),0.002,-0.068,0.004,0.05,-0.023,-0.111,-0.006,-0.015,0.061,-0.164,0.036,-0.019,0.306 (active),-0.012,-0.04,0.015,0.019,0.014,-0.011,0.034
ADAMTS5 (UniProt Q9UNA0),-0.102,-0.015,-0.139,-0.843 (active),-0.004,0.332,0.011,0.04,-0.211,0.33,0.003,-0.062,-0.01,-0.011,0.014,-0.222,-0.041,0.016,0.031,-0.083
ANKRD30A (UniProt Q9BXX3),-0.228,0.028,0.128,-0.155,-0.038,1.59 (active),0.281,-0.068,0.069,0.918,-0.008,-0.012,0.006,-0.039,-0.017,0.179,0.15,0.047,0.807,
ARHGAP25 isoform 4 (UniProt P42331),0.011,-0.024,-0.053,-0.011,0.008,-0.024,-0.006,-0.005,-0.075,0.081,-0.037,0.039,-0.039,0.022,0.008,-0.115,-0.016,0.017,0.028,-0.009
